# According to PubChem BioAssay (Tox21):
# Several values for one entry are separate records, joined by “and”; a condition that tells them apart may be missing. Identical values can stand only once. Inconclusive results are not listed. Some structures have more than one record in an assay (separate samples or runs), and their calls can disagree. Activity calls are given as the source filed them. The call rests on the fitted dose curve.
# Test: Nuclear factor erythroid 2-related factor 2/antioxidant responsive element (Nrf2/ARE) small molecule agonists: luciferase reporter gene qHTS assay in human keratinocytes (AID 1919969); further: nearly all actives have a fitted effect of over 35% in size
# Conditions: KeratinoSens HaCaT ARE-luciferase, luminescence, 24 h; series mostly up to 92.4 µM; activity, positive = activation: at the top concentration
# From the text: National Center for Advancing Translational Sciences [NCATS]
# Division of Preclinical Innovation [DPI]
# U.S. Environmental Protection Agency [EPA]
# National Institutes of Environmental Health Sciences [NIEHS]
# National Toxicology Program [NTP]
# U.S. Food and Drug Administration [FDA]
# Oxidative stress has been implicated in the pathogenesis of a variety of diseases ranging from cancer to neurodegeneration. The antioxidant response element (ARE) signaling pathway plays an important role in the amelioration of oxidative stress. The KeratinoSens (Givaudan, Switzerland) is an in vitro test method which quantifies luciferase induction as a measure of activation of Keap1-Nrf2-antioxidationt/electrophile response element (ARE) dependant pathway in HaCaT human keratinocytes stably transfected with a selectable plasmid. The KeratinoSens assay is a cell-based assay with a reporter cell line to detect potential skin sensitizers by their ability to induce the Nrf2/ARE-response. The activation of the report gene under culture conditions can be detected by ONE-Glo Luciferase Assay System (Promega, Madison, WI). This cell line has been used to screen the Tox21 10K compound library to identify agonists that induce oxidative stress. The cytotoxicity of the Tox21 compound library against the KS-ARE cell line was tested in parallel by measuring the cell viability using CellTiter- Fluor assay system (Promega, Madison, WI) in the same wells.
# HaCaT derived cell line KeratinoSens were dispensed at 1,500 cells/5uL/well in 1536-well white wall/solid bottom plates using a Multidrop Combi (ThermoFisher Scientific, Waltham, MA) dispenser. After the assay plates were incubated at 37 C/5% CO2 for 5 h, 23 nL of compounds dissolved in DMSO, positive controls or DMSO only was transferred to the assay plate by a pintool workstation (Kalypsys, San Diego, CA). The plates were incubated at 37 C/5% CO2 for 23 h, followed by addition of 1uL/well of CellTiter-Fluor reagent into the assay plates using a Flying Reagent Dispenser (Aurora Discovery, San Diego, CA) for cell viability readout that measures cytotoxicity. After 1 h incubation at 37 C/5% CO2 the fluorescence intensity was measured using a ViewLux (PerkinElmer, Shelton, CT) plate reader. Then 4uL/well of One-Glo were added using a Flying Reagent Dispenser. After the plates were incubated at room temperature for 30 min, the luminescence intensity in the assay plates was measured using ViewLux plate reader.
# On the % scale 0 is the no-effect control and ±100 the full control effect; potency means the concentration at half of the fitted maximal effect.
Structure (SMILES),Potency,"activity, positive = activation"
CC(COCC(C)OC(=O)c1ccccc1)OC(=O)c1ccccc1 (stereo not given),inactive,
CCC(C)CO (stereo not given),,-1.15% (inactive)
CCc1ccc(C)nc1,,-4.33% (inactive)
COCCOCCOCCOCCOC,,5.34% (inactive)
Cc1occc1S,68.6 µM (active),
CCC(C(=O)NC(N)=O)c1ccccc1 (stereo not given),,-5.25% (inactive)
COCCOCCOCCOCCOCCO,,-0.695% (inactive)
O=C(O)c1ccc(CO)o1,,-3.53% (inactive)
COc1cc(C(=S)N2CCOCC2)cc(OC)c1OC,,3.16% [at 42.5 µM] (inactive)
Cc1c(N)cccc1C(F)(F)F,,-0.459% [at 42.5 µM] (inactive)
CCCCCCCC/C=C\CCCCCCCC(=O)OCCCC,,8.08% [at 19 µM] (inactive)
CCSC(=O)N(CC)CC,,-15.2% (inactive)
CCCCC(CC)COC(=O)CC(C(=O)OCC(CC)CCCC)S(=O)(=O)O (stereo not given),inactive,
C1=CCC2CC=CC2C1 (stereo not given),,16.5% (inactive)
CC(=O)Oc1ccccc1C(=O)Nc1ncc([N+](=O)[O-])s1,39.3 µM (active) and 29.8 µM (active),
CC(C)(C)c1n[nH]c(=O)n(N)c1=O,,-11.7% (inactive)
O=C1CCCCC1,inactive,
OC1OC[C@@H](O)[C@H](O)[C@H]1O (stereo not given in full),,-10.1% (inactive)
CCCCCCN,,5.8% (inactive)
O=[N+]([O-])c1ccc(Oc2ccc([N+](=O)[O-])cc2)cc1,,-3.16% (inactive)

Structure (SMILES),Potency,"activity, positive = activation"
COC(=O)c1cc(Cl)ccc1NS(=O)(=O)C(F)(F)F,,0.643% [at 42.5 µM] (inactive)
CN1CCCC1=O,,-8.34% (inactive)
CCCCCC(C)=O,inactive and 27.3 µM (active),
O=C(c1ccccc1)C1(O)CCCCC1,,-1.19% (inactive)
CC(C)(N=C=O)c1cccc(C(C)(C)N=C=O)c1,inactive,
Nc1c(NC/C=C\COc2cc(CN3CCCCC3)ccn2)c(=O)c1=O,,-5.23% [at 19 µM] (inactive)
Cc1cc(C)c(S(=O)(=O)O)cc1N=Nc1cc(S(=O)(=O)O)c2ccccc2c1O,,-8.25% (inactive)
NC(=O)Cc1cccc(C(=O)c2ccccc2)c1N,,-0.491% [at 42.5 µM] (inactive)
O=C(O)CCc1ccccc1,,2.58% (inactive)
Cc1ccc(-c2ccccc2C#N)cc1,,4.67% [at 42.5 µM] (inactive)
Cc1ccc(C)cc1,,5.18% (inactive)
C=CC(C)CCC=C(C)C (stereo not given),,-3.85% (inactive)
NC(=O)c1ccc(N)cc1,,-15.3% (inactive)
C=C(C)C(=O)OCCOCCOCCOC(=O)C(=C)C,,-23.4% (inactive)
CC(C)(Oc1ccc(CCNC(=O)c2ccc(Cl)cc2)cc1)C(=O)O,inactive,
O=C(CCS)OCC(COC(=O)CCS)(COC(=O)CCS)COC(=O)CCS,,-12.9% (inactive)
CCCC(=O)OCc1ccccc1,,-5.78% (inactive)
CCCCCC(=O)O[C@]1(C(C)=O)CC[C@H]2[C@@H]3CCC4=CC(=O)CC[C@]4(C)[C@H]3CC[C@@]21C,inactive,
CC1CCCC(=O)C1=O (stereo not given),,15.7% (inactive)
Clc1ccc2c(c1)C(N1CCNCC1)=Nc1ccccc1O2,inactive,
